Screening data from PubChem BioAssay.
Most compounds without a hit are left out; they make up all but 21% or so of the library.
TDP1 cell noCPT = qHTS for Inhibitors of human tyrosyl-DNA phosphodiesterase 1 (TDP1): qHTS in cells in absence of CPT | 420,000 compounds, 15% hits | Potency, µM (titrated, usually from 46.2 µM), usual class: inhibitors | DT40 Tdp1-/- hTDP1 cells, no CPT, ATP luminescence, 48 h | AID 686978, 2013; further: nearly all actives have a fitted effect of over 55% in size
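Camptothecin absent (DMSO only). Human TDP1-complemented DT40 knockout cells, 400 cells/well, 37 °C for minimum 48 hr; ATP measured via CellTiter-Glo, 30 min dark incubation, luminescence.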
IL-1B inflam inh = inflammasome signaling inhibition, IL-1 beta readout | THP-1 LPS/ATP IL-1B secretion, AlphaLISA, 16 h; stronger effect = lower value | AID 743279 | 360,000 compounds, 4.7% hits | activity change, % at 57.5 µM; in the data active means activity change below about -50%; inconclusive means mostly about -30% to -49%
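Secreted IL-1B measured by AlphaLISA bead assay after 16 h compound exposure of THP-1 cells; compounds (final up to 57.5 uM) added 1 h before LPS (250 ng/mL) and ATP (1.25 mM) stimulation; lower signal means less secretion.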
DT40 TDP1 CPT = DT40-hTDP1 cell growth loss with CPT | chicken DT40 Tdp1-/-;hTDP1 cells + 20 nM CPT, ATP luminescence, 48 h | AID 686979 | 420,000 compounds, 12% hits | Potency, µM (series often up to 46.2 µM), hits mostly inhibitors; further: nearly all actives have a fitted effect of over 55% in size
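Chicken DT40 Tdp1-/- cells complemented with human TDP1, 400 cells/well, exposed to compounds plus 20 nM camptothecin for at least 48 h at 37 C; viability read as ATP content by CellTiter-Glo luminescence.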
ELG1 DNA repair = inhibitors of ELG1-dependent DNA repair in HEK293T cells. Potency, µM (series often up to 46.1 µM), most hits filed as inhibitors. HEK293T ELG1-luciferase reporter, luminescence, 16 h; DNA damage induced by 5-fluorouridine. AID 504467. 330,000 compounds, 2.3% hits; further: nearly all actives have a fitted effect of over 55% in size
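DMSO vehicle served as the neutral condition. Each well held 2,000 cells given 5-fluorouridine plus compound; after 16 hr at 37 °C/5% CO2, ONE-Glo was added and luciferase measured 30 min later.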
RORgamma inh = inhibitors of mouse ROR gamma transcriptional activity; P51450; Drosophila S2 Gal4-RORgamma UAS-luciferase reporter, 20 h; Potency, µM (titrated, usually from 53.6 µM), most hits filed as inhibitors; 310,000 compounds, 5.4% hits; AID 2551; further: nearly all actives have a fitted effect of over 60% in size
Target sequence (P51450 whole entry, looked up, the tested form may be a part): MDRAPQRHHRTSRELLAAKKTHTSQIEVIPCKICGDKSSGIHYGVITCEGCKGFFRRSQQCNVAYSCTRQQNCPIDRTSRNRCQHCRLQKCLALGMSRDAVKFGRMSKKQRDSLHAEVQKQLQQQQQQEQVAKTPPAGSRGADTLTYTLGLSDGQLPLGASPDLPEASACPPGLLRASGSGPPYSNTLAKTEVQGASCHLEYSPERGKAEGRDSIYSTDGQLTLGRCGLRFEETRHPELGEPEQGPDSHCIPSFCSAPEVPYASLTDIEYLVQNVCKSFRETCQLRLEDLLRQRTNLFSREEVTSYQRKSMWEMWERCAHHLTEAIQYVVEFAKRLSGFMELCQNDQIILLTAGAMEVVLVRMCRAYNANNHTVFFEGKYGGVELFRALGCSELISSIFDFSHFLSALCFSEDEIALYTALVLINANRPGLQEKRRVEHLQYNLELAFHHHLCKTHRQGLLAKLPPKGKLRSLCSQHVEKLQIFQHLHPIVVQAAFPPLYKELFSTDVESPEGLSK
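Stable Schneider cell line, Gal4 DNA-binding domain fused to ROR gamma, UAS-luciferase. Cmpd 1 hr RT → CuSO4 700 uM final → 20 hr RT → luciferase reagent 10 min → luminescence.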
Gal4-VP16 FLuc = Gal4-VP16 reporter inhibition counter-screen. Drosophila S2 Gal4-VP16 UAS-luciferase, luminescence, 20 h. Potency, µM (doses to about 53.6 µM), most hits filed as inhibitors. 310,000 compounds, 3.5% hits;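 further: Gal4-VP16 expression switched on by copper sulfate through the metallothionein promoter; nearly all actives have a fitted effect of over 50% in size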
A number is an active result; . = inactive; ? = inconclusive; / = no result given; ! = not confirmed by another sample; [ ] = dose if it differs, or a comment. Unless noted, the call rests on the fitted dose curve; in most records, active means well fitted curve in the direction sought with a large enough effect; inconclusive means small, poorly fitted or top-dose-only effect, or another doubt; inactive means no such curve, though single readings can be large; an effect the other way counts as inactive or inconclusive.

SMILES	TDP1 cell noCPT	IL-1B inflam inh	DT40 TDP1 CPT	ELG1 DNA repair	RORgamma inh	Gal4-VP16 FLuc
COc1ccccc1N1CCN(C(=O)C2CCN(S(=O)(=O)c3ccc4c(c3)CC(C)N4C(C)=O)CC2)CC1 (stereo unspecified)	11.6µM	.	?	.	.	.
O=C(CSc1nnnn1C1CCCC1)Nc1cccc(NC(=O)c2ccco2)c1	?	.	.	.	.	.
Cc1ccccc1-c1csc(C(O)(c2ccccc2)C(F)(F)F)n1 (stereo unspecified)	?	.	?	/	/	/
CN(C)CCN(C(=O)/C=C/c1cccs1)c1nc2ccc(Br)cc2s1	?	.	?	?	.	.
CC1SC(c2ccc(F)cc2)NC1=O (stereo unspecified)	.	.	.	.	.	.
NC(=O)CSc1oc(-c2ccc(F)cc2)nc1S(=O)(=O)c1ccccc1	.	.	.	.	.[0.365 µM]	/
C=CCN(CC=C)c1ncnc2[nH]ncc12	?	.	?	/	/	/
COc1ccc(CCc2c[nH]c(=O)c3cncnc23)cc1OC	?	/	.	/	/	/
C#CCOCCOCCOCCNc1nc(N2CCN(C(=O)[C@H]([C@@H](C)CC)n3cc([C@@H](N)CC(C)C)nn3)CC2)nc(N2CCN(C(=O)[C@H](CCCCN)n3cc([C@@H](N)CO)nn3)CC2)n1	.	.	?	.	.	.
COc1ccc(NC(=O)c2c(N)c(C(=O)c3ccc(OC)cc3)n3ccccc23)cc1	?	/	.	/	/	/
O=C(COC(=O)/C=C/c1ccc(Cl)c(Cl)c1)NC1CCCC1	.	.	.	.	/	/
Cc1[nH]c2ccc(C(=O)NCc3ccccn3)cc2c1C	.	?	.	?	.	.
COC(=O)C1=C(C)NC(C)=C(C(=O)OC)C1c1cc2ccc(C)cc2[nH]c1=O	?	.	.	.	.	.
O=C(NCCc1ccc(F)cc1)c1coc(=O)c(Br)c1	0.92µM	-91	0.13µM	?	.	.
Cc1ccc(-c2cc(C(=O)N/N=C/c3c(C)nn(C)c3C)c3ccccc3n2)cc1C	10µM	-51	12µM	?	?	.
O=C(COc1ccccc1Cl)NCc1ccco1	.	.	.	?	?	?
O=C(Cn1cc(S(=O)(=O)Cc2ccccc2F)c2ccccc21)N1CCOCC1	.	.	.	.	.	.
CCOC(=O)Cn1c(=O)cc(C)c2ccccc21	12µM	.	8.2µM	.	.	.[10 µM]
CCCCCOc1ccc(OC(=O)c2ccncc2)cc1	13µM	.	12µM	.	.	.
Oc1cc2ccccc2cc1-c1n[nH]c(=S)n1Cc1ccco1	.	.	.	.	13µM	.
CCC1CN(C(=O)N2CCC(C(=O)NCc3ccccc3OC)CC2)c2ccccc2O1 (stereo unspecified)	?	.	?	.	.	.
O=C(NCCCN1CCN(c2ccc(F)cc2)CC1)Nc1ccccc1Cl	?	/	21µM	/	/	/
O=C(CNCC1CCCCC1)Nc1ccc(OC(F)(F)F)cc1	.	-101.3	.	.	.	.
O=C(Nc1ccc2c(c1)CCC2)c1cnn2c1NC(c1ccco1)CC2C(F)(F)F (stereo unspecified)	.	.	12µM	.	?	.[0.365 µM]
CCOC(=O)c1ccc(NC(=O)C2CCN(S(=O)(=O)c3ccccc3)CC2)cc1	?	.	26µM	/	/	/
SMILES	TDP1 cell noCPT	IL-1B inflam inh	DT40 TDP1 CPT	ELG1 DNA repair	RORgamma inh	Gal4-VP16 FLuc
CN(c1ccccc1)S(=O)(=O)c1cccc(NC(=O)c2ccc3ncsc3c2)c1	?	-69	10µM	15µM	.	.
COC(=O)Cc1c(C)c2ccc(OCC(=O)N3CCC(C)CC3)c(C)c2oc1=O	15µM	.	13µM	?	.	.
O=C(O)c1ccccc1C(=O)NCCCn1ccnc1	.	.	.	.	.[1.91 µM]	.
COc1cccc(NC(=S)NN2CCN(C)CC2)c1	.	.	29µM	?	.	.
Cn1ccc2c(-c3ccc(C(=O)O)cc3)cc3c(c21)C1CCC3O1 (stereo unspecified)	.	.	.	/	/	/
CC(=O)C1=C(C)NC(SCC(=O)c2ccc(F)cc2)=C(C#N)C1CC(C)C (stereo unspecified)	?	.	?	?	5.6µM	7.1µM
COc1ccc(NC(=O)Cn2c(=O)n(-c3cccc(C)c3)c(=O)c3c2c2cc(C)ccc2n3C)cc1Cl	.	/	?	/	/	/
Cc1cc(C)c(S(=O)(=O)N(C)c2ccccc2)c(C)c1	.	?	?	.	.	.
COc1ccc2c(=O)c(Oc3ccc(C(=O)O)cc3)c(C(F)(F)F)oc2c1	?	.	?	?	?	13µM
CC(=O)NC1=NN(C(C)=O)C(C)(c2ccccc2)S1 (stereo unspecified)	5.8µM	.	5.8µM	.	.	.[0.365 µM]
CCOC(=O)[C@H]1[C@H]2COc3ccc(OC)cc3[C@H]2N2C(=O)CNC(=O)[C@@]12C	.	.	?	.	/	/
Clc1ccc(SCc2cc(N3CCOCC3)nc(-c3ccccn3)n2)cc1	3.26µM	.	5.8µM	?	0.562µM	4.47µM
COc1ccc(S(=O)(=O)N2CCN(c3ccccn3)CC2)c(OC)c1	?	.	.	.	.	.
COCCCCOc1cc2nc(N3CCCN(C)CC3)nc(NC3CCN(C)CC3)c2cc1OC	11µM	/	13µM	/	/	/
Cc1ccc(NC(=O)c2c(C)oc3ccc(O)c(CN(C)Cc4ccccc4)c23)c(C)c1	14.6µM	/	16.4µM	/	/	/
CNc1nc(N/N=C/c2cc([N+](=O)[O-])ccc2F)nc(Nc2ccccc2)n1	7.3µM	-97	13µM	/	/	/
Cc1ccc(N(C)S(=O)(=O)c2cc3c(cc2C)NC(=O)CO3)cc1	?	.	?	?	.	.
Nc1cc(-c2ccc(OC(F)(F)F)cc2)nn1-c1ccc(Cl)c(Cl)c1	?	-64.8	?	.	.	.
O=C(N/N=C/c1ccncc1)c1cc(-c2ccc(Br)s2)[nH]n1	?	.	.	.	.	?
CC(C)CNC(=O)COC(=O)c1c2c(nc3ccccc13)/C(=C\c1cccs1)CC2	21µM	.	?	/	/	/
O=C(CNc1cccc(S(=O)(=O)N2CCCC2)c1)Nc1ccc(F)c(F)c1	?	.	?	.	/	/
COc1ccc(/C=C2\SC(=Nc3ccccc3Cl)NC2=O)c(OC)c1	14.6µM	-52.3	25.9µM	/	/	/
COc1ccc(C=C2CCc3ccccc3C2=O)cc1	?	.	?	/	/	/
CCOC(=O)c1ccc(NC(=O)C2(c3ccccc3)CCCC2)cc1	?	.	?	.	.	.
